# Bioassay records from PubChem BioAssay.
# Compounds with a hit are over-represented: about 2.9% of the library has one in this group of screens.
# ERa SRC1 inh: blocks coactivator binding to human estrogen receptor alpha; P03372; TR-FRET ER-alpha LBD / SRC-1 peptide, estradiol-bound; inhibition, % at 25.6 µM; actives 1.7% (n = 86,000); AID 629; in the data active = inhibition above about 50%;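 also: 0% = receptor plus peptide control and 100% = peptide only without receptor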
# Target sequence (P03372 whole entry, looked up, the tested form may be a part): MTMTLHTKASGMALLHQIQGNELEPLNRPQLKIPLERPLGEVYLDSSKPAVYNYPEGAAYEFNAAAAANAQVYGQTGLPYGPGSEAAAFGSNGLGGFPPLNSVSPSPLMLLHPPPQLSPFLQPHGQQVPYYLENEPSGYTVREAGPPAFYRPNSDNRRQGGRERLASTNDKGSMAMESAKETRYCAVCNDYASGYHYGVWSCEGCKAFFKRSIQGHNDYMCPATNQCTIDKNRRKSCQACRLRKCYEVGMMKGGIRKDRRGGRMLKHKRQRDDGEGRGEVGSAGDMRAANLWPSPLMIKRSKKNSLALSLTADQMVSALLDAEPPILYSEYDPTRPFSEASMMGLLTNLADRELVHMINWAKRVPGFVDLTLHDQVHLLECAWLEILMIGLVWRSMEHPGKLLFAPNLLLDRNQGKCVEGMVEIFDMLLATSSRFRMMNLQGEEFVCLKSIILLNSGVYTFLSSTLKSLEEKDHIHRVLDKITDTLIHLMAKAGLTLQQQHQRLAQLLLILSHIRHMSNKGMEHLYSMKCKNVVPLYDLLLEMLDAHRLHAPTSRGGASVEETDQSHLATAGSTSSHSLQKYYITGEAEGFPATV
# ERa SRC1 pot: enhances coactivator binding to human estrogen receptor alpha. P03372. coactivator binding (% of control), % at 25.6 µM. actives 1.3% (n = 86,000). TR-FRET ERalpha-LBD/SRC-Cy5 coactivator binding, 2 h; 100 = basal binding, no effect; in the data active = activity above about 200%;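 also: binding measured in presence of low estradiol as agonist stimulus; 0% = peptide alone without receptor and 100% = receptor with peptide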
# Calb biofilm kill: kills Candida albicans biofilms; C. albicans biofilm + clotrimazole, Alamar Blue; inhibition, % at 6 µM; actives 0.14% (n = 85,000);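 active = inhibition above 20%; inactive = inhibition below 20%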;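 also: preformed 24 hr biofilms exposed to compound for 48 hr; 0% = biofilm without compound and 100% = blank killed by clotrimazole plus chlorhexidine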
# HePTP inh: blocks human HePTP tyrosine phosphatase; actives 0.64% (n = 110,000); P35236; inhibition, % at 20 µM; AID 521; recombinant HePTP phosphatase activity, OD absorbance; in the data active = inhibition above about 50%;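 also: plate controls were vehicle for no effect and reference inhibitor for full effect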
# Smad3 inh: Smad3 (human) transcription factor binding inhibition. actives 0.29% (n = 88,000). inhibition, % at 25 µM. P84022. TR-FRET Smad3/Dy647-FoxH1 peptide binding, europium anti-His;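 active = compounds that reduce the energy-transfer binding signal between the protein and its labelled peptide by more than half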;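 also: 0% = Smad3 plus labelled peptide maximal FRET and 100% = peptide-only background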
# ERb SRC1 inh: blocks coactivator binding to human estrogen receptor beta; TR-FRET ER-beta LBD / SRC1-Cy5 peptide binding; receptor agonist-loaded with 1 µM estradiol; inhibition, % at 25.6 µM; actives 1.3% (n = 86,000); AID 633;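 active = compounds whose percent inhibition of the receptor-coactivator binding signal exceeds about 50% in the single-dose screen, limit read from the data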;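 also: 0% = receptor plus peptide wells without compound and 100% = peptide-only wells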
# Numbers without * were called inactive; nt = no result given; [ ] = another dose, or the depositor's remark.
SMILES,ERa SRC1 inh,ERa SRC1 pot,Calb biofilm kill,HePTP inh,Smad3 inh,ERb SRC1 inh
Cc1ccc(C)n1-c1ccc(CC(=O)O)cc1,nt,nt,nt,102*,nt,nt
CCOC(=O)Cc1csc(NC(=O)CC)n1,-1,121,1,6,-2,-2
O=C(O)c1ccc(NS(=O)(=O)c2cccs2)cc1,nt,nt,nt,9,nt,nt
O=C1NC(=S)SC1=C1CCCCC1,nt,nt,nt,7,nt,nt
COc1ccc(-c2ccc(C#N)c(SCC(=O)Nc3sc4c(c3C#N)CCC4)n2)cc1,1,159,7,nt,-2,8
Cc1cc(C)n(-c2nc(Nc3ccccc3)nc(-n3nc(C)cc3C)n2)n1,63*[fluorescence artefact?],248*,1,nt,17,55*[fluorescence artefact?]
CCOC(=O)c1ccc(N2C(=O)c3n[nH]c(C)c3C2c2ccc(OC)c(OC)c2)cc1 (stereo not drawn),1,112,4,4,9,2
Cc1ccc(OCC(=O)N=Nc2c(O)[nH]c(=O)[nH]c2=O)cc1,nt,nt,nt,3,nt,nt
O=C(O)CCN1C(=O)/C(=C/c2cn(-c3ccccc3)nc2-c2ccc(Br)cc2)SC1=S,nt,nt,nt,101*,nt,nt
CCN(CC)CCCNC(=O)c1ccc(OC)cc1OC,nt,nt,nt,5,nt,nt
COCCn1c(SCC(=O)Nc2ccc(NC(=O)c3ccco3)c(OC)c2)nc2ccccc2c1=O,29,160,-1,nt,-10,25
O=[N+]([O-])c1cccc2c1NC(c1ccc(F)cc1)C1CC=CC21 (stereo not drawn),nt,nt,nt,7,nt,nt
Cc1cc(C)c2c(=O)[nH]n(C(C)C)c2n1,-20,295*,13,4,14,-17
Cc1ccc(-c2ccc(CCC(=O)O)n2CC(=O)O)cc1,2,81,1,-2,1,14
CCC(C)(C)n1nnnc1C(c1cc2ccc(OC)cc2[nH]c1=O)N1CCc2ccccc21 (stereo not drawn),19,256*,-2,1,-5,6
CCN(CC)c1ccc(NC(=O)c2ccc(I)cc2)cc1,nt,nt,nt,-12,nt,nt
O=c1/c(=C/c2ccco2)sc2nc(-c3ccccc3Br)nn12,59*[fluorescence artefact?],74,-3,15,-10,62*[fluorescence artefact?]
Cc1cccc(OC(=O)c2cccc([N+](=O)[O-])c2)c1,nt,nt,nt,8,nt,nt
N[n+]1cnn(CC(=O)c2ccccc2Br)c1,nt,nt,nt,-20,nt,nt
CCOC(=O)c1sc2nc(CC(=O)OC)nc(NCc3ccc(Cl)cc3)c2c1C,37,339*[fluorescence artefact?],-1,nt,6,8
Nc1ccc(-c2nc3c(Cl)c(N)ccc3[nH]2)cc1,6,109,-2,0,2,53*[fluorescence artefact?]
CCc1nnc(NC(=O)CSc2nc(-c3ccc(OC)cc3)ns2)s1,-2,145,-3,-7,6,-9
Cc1ccc(C(=O)NC(=S)NCCCN2CCOCC2)cc1,nt,nt,nt,103*,nt,nt
Cc1cccn2c(=O)c3cc(C#N)c(=NC(=O)c4ccccc4)n(Cc4ccco4)c3nc12,63*[fluorescence artefact?],177,2,7,-12,41
COc1ccccc1CNCc1cc(OC)c(O)c(OC)c1,nt,nt,nt,-6,nt,nt
SMILES,ERa SRC1 inh,ERa SRC1 pot,Calb biofilm kill,HePTP inh,Smad3 inh,ERb SRC1 inh
CSc1nc2c(c(=O)[nH]1)C(c1cccs1)C1=C(CCCC1=O)N2 (stereo not drawn),44,74,2,-5,0,56*
NS(=O)(=O)c1ccc(N=Nc2c(O)c(C(=O)O)cc3ccccc23)cc1,nt,nt,nt,nt,22,nt
COc1ccc(N(CC(=O)NCc2ccc(C)cc2)S(=O)(=O)c2ccc(OC)c(OC)c2)cc1,nt,nt,nt,-1,nt,nt
CCC1(CC)NC(=O)N(CC(=O)Nc2sc3c(c2C(N)=O)CCC3)C1=O,84*,28,7,19,10,74*[fluorescence artefact?]
CNc1nc(Nc2cccc([N+](=O)[O-])c2)nc(OCC(F)(F)F)n1,nt,nt,nt,105*,nt,nt
Cn1c(=O)c2nc(-c3ccc(Cl)cc3Cl)oc2c2ccccc21,59*[fluorescence artefact?],132,3,7,10,45
CCOC(=O)c1c(NC(=O)CSc2nnc(Cc3ccccc3)o2)sc(C(C)=O)c1C,7,93,3,nt,-20,1
O=C(Nc1ccc2oc(-c3ccccc3F)nc2c1)C(Cl)(Cl)Cl,nt,nt,nt,12,nt,nt
COC(=O)c1ccccc1NC(=O)c1noc2c1CCC2,89*[fluorescence artefact?],21,7,nt,6,87*
Cc1ccc2c(c1)cc(CN(CCc1ccccc1)C(=O)N1CCOCC1)c1nnnn12,65*[fluorescence artefact?],113,9,8,9,-4
CSc1nc2ccc3nc(NC(=O)c4ccc(Cl)s4)sc3c2s1,59*[fluorescence artefact?],88,3,nt,-11,35
COc1ccc(/C=N/OCC(=O)N=Nc2c(O)n(CN(C)C)c3ccc(Br)cc23)cc1,nt,nt,nt,104*,nt,nt
Cc1ccc(C=C2C(=O)NC(=S)N(c3ccccc3Cl)C2=O)o1,nt,nt,nt,65*,nt,nt
O=C(Nc1nc(-c2ccncc2)cs1)c1ccc(S(=O)(=O)N2CCOCC2)cc1,-1,239*,4,-11,5,-10
Cc1ccc(NC(=O)COc2ccc(Cl)cc2Cl)nc1,nt,nt,nt,-16,nt,nt
COc1c(F)c(F)c(C(=O)Nc2ccc3oc(-c4ccncc4)nc3c2)c(F)c1F,24,140,-2,3,-6,19
Cc1cccc(Nc2ccc([N+](=O)[O-])c3nonc23)c1,nt,nt,nt,10,nt,nt
CCc1nnc(NC(=O)c2c(O)c3cccc4c3n(c2=O)CC4)s1,9,103,-1,8,25,14
Cc1ccc(C2CC(C(F)(F)F)n3ncc(C(=O)N4CCSCC4)c3N2)cc1 (stereo not drawn),nt,nt,nt,7,nt,nt
CCOC(=O)c1ccc(Nc2ncnc3c2cnn3C)cc1,-3,111,6,-4,-6,72*[fluorescence artefact?]
O=C(NCc1ccco1)c1ccc(Cn2c(=O)c3ccccc3n(Cc3cccc(F)c3)c2=O)cc1,67*[fluorescence artefact?],24,1,nt,-5,47
Cc1cc(-c2ccccc2)nc2cc(C(=O)Nc3ccc(Cl)cc3)nn12,nt,nt,nt,8,nt,nt
c1ccc(Cn2c(CSc3nnnn3-c3ccccc3)nc3ccccc32)cc1,64*[fluorescence artefact?],73,7,9,8,18
CN(C1CCCCC1)S(=O)(=O)c1ccccc1,1,110,7,5,9,-10
COc1ccc(-c2cc(C(=O)NC3CCCCC3)c3ccccc3n2)c(OC)c1,nt,nt,nt,3,nt,nt
SMILES,ERa SRC1 inh,ERa SRC1 pot,Calb biofilm kill,HePTP inh,Smad3 inh,ERb SRC1 inh
COC(=O)c1ccccc1NC(=O)c1cc(-c2cccs2)on1,-2,251*[fluorescence artefact?],11,7,-3,49
Nc1ccc(-c2nc3ccc(-c4ccc5nc(-c6ccc(N)cc6)[nH]c5c4)cc3[nH]2)cc1,nt,nt,nt,-4,nt,nt
O=C1/C(=C\c2ccco2)CC2CC1C/C(=C/c1ccco1)C2=O,nt,nt,nt,102*,nt,nt
Cc1cc(NC(=O)CSc2ccc(-c3nc4cc(C)c(C)cc4[nH]3)cn2)no1,29,243*[fluorescence artefact?],-4,12,-2,15
O=c1/c(=C/c2ccc(-c3ccc(Cl)cc3Cl)o2)sc2nc3ccccc3n12,nt,nt,nt,1,nt,nt
CCc1nc(SCC(=O)NCCc2ccccc2)c2oc3ccccc3c2n1,42,99,13,nt,7,24
Cc1onc(-c2ccccc2)c1C(=O)Nc1ccc([N+](=O)[O-])cc1Br,nt,nt,nt,104*,nt,nt
O=C(CSc1nc2scc(-c3ccco3)c2c(=O)n1-c1ccccc1)NCC1CCCO1 (stereo not drawn),62*,143,3,-7,-2,55*
